CtBP-E1A inh – blocks the CtBP interaction with E1A | activity change, % (concentration not given with the values) | hit rate 0.49% among 340,000 | AlphaScreen GST-E1A/His-CtBP binding, 1536-well; stronger effect = lower value; in the data active means activity change below about -65%; inconclusive means mostly about -30% to -63%
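Protein mix (5X: 125 nM each GST-E1A, His-CtBP) was incubated with pinned compound 2 h at 37 deg C in dark, in 50 mM Tris pH 8.0 buffer with 300 mM NaCl. Glutathione donor and nickel acceptor beads followed; AlphaScreen signal read after 1 h.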
Six1-Eya2 inh – inhibitors of human Six1/Eya2 interaction; Q15475+O00167; AlphaScreen GST-Six1/His-Eya2 binding, biochemical; stronger effect = lower value; activity change, % (concentration not given with the values); hit rate 0.56% among 360,000; AID 651725; in the data active means activity change below about -65%; inconclusive means mostly about -30% to -63%
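AlphaScreen with GST-Six1 and His-Eya2 (5X mix: 250 nM and 500 nM), glutathione donor and nickel acceptor beads; buffer 50 mM Tris pH 8.0, 300 mM NaCl, 1 mM TCEP; 1 h at 37 C in the dark.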
BAZ2B inh – blocks human BAZ2B; Potency, µM (series often up to 114 µM), most hits filed as inhibitors; AID 504333; AlphaScreen BAZ2B-H3K14Ac peptide displacement; hit rate 4.4% among 360,000; Q9UIF8; further: nearly all actives have a fitted effect of over 60% in size
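In this displacement format the biotinylated H3(5-23) peptide acetylated at Lys14 serves as ligand at 50 nM, with BAZ2B at 50 nM in PBS pH 7.4 containing 0.01% Tween-20. Donor and acceptor beads are 10 ug/mL final.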
JMJD2A Tudor – inhibitors of human JMJD2A Tudor domain. AlphaScreen JMJD2A-Tudor / H3K4me3 peptide binding. Potency, µM (titrated, usually from 114 µM), hits mostly inhibitors. hit rate 4.4% among 390,000; further: nearly all actives have a fitted effect of over 50% in size
HP1b chromo inh – inhibitors of HP1-beta chromodomain binding to methylated histone tails. P83916. AlphaScreen HP1-beta / biotin-H3K9me3 peptide binding. Potency, µM (highest dose often 114 µM), hits mostly inhibitors. hit rate 0.56% among 390,000. AID 540317; further: nearly all actives have a fitted effect of over 70% in size
Target sequence (P83916 whole entry, looked up): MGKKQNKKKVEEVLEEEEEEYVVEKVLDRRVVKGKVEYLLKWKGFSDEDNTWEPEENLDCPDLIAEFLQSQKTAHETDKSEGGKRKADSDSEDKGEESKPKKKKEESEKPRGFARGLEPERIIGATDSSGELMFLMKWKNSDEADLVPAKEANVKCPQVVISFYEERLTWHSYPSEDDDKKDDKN
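AlphaScreen: HP1-beta (50 nM) preformed 30 min with biotin-H3(1-18)K9me3 peptide (50 nM) in PBS pH 7.4, 0.01% Tween-20. Compound added for 30 min at RT, then streptavidin donor/nickel chelate acceptor beads (10 ug/mL) for 30 min.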
G9a block – blocks human histone lysine methyltransferase G9a; hit rate 8.8% among 350,000; Potency, µM (top dose mostly 102 µM), usual class: inhibitors; G9a H3K9 monomethylation, AlphaScreen, 2 h; Q96KQ7; further: nearly all actives have a fitted effect of over 75% in size
Target sequence (Q96KQ7 913-1193 limits assumed): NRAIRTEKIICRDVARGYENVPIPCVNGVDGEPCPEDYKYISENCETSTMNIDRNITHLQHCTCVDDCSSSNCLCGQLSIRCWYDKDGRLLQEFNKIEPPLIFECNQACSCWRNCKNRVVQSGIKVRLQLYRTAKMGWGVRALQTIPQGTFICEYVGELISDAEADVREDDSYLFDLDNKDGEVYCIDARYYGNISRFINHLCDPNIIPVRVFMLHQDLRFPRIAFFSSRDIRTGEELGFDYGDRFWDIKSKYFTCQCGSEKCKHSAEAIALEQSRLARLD
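Enzyme 20 nM + cpd, 15 min RT; add b-H3K9 pep 500 nM / SAM 20 uM; 2 h RT; anti-H3K9me1 Ab 0.5 ug/mL + SA donor / anti-rabbit acceptor beads 20 ug/mL each, 10 min; AlphaScreen read.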
Each line names hits and unclear results; the compound was inactive in the other large screens. Hits are enriched below; roughly 10% of the tested compounds scored in any of these assays. Unless noted, the call rests on the fitted dose curve; in most records, active means well fitted inhibition curve with a large enough effect; inconclusive means small, poorly fitted or top-dose-only effect; inactive means no such curve, though single readings can be large or run the other way.

COc1ccccc1COC(=O)N/C=C/c1ccco1	BAZ2B inh inconclusive, G9a block 20µM
COc1ccc(-c2cc(C(F)(F)F)nc(SCCC(=O)Nc3ccc(F)cc3F)n2)cc1	none (no result: CtBP-E1A inh, Six1-Eya2 inh)
Cc1ccc(-n2c(C)n[nH]c2=S)cc1C	JMJD2A Tudor 8.9µM, G9a block 5µM
COC(=O)c1ccc(Cl)cc1NC(=O)N(Cc1ccc(C)o1)C1CCN(C(C)=O)CC1	none (no result: CtBP-E1A inh, Six1-Eya2 inh)
C=CCCC(=O)Nc1nc(C)c(-c2csc(Nc3ccc(Cl)cc3Cl)n2)s1	BAZ2B inh inconclusive, JMJD2A Tudor inconclusive, HP1b chromo inh inconclusive, G9a block 7.08µM
CC12CCC(=O)N1C(C(=O)Nc1nc3ccc(S(C)(=O)=O)cc3s1)CS2 (stereo not drawn)	G9a block inconclusive
Cc1cc(C)nc(N/N=C/C2=C(N3CCOCC3)C(=C/c3ccccc3)/CC2)n1	BAZ2B inh inconclusive, G9a block 10µM
CCc1ccc(NC(=O)Cn2c(=O)n(-c3cc(OC)c(OC)c(OC)c3)c(=O)c3ccccc32)cc1	none (no result: CtBP-E1A inh, Six1-Eya2 inh)
COc1ccccc1NC(=O)CSc1nc2ccccc2c(=O)n1CCC(=O)NC1CCCCC1	none (no result: CtBP-E1A inh, Six1-Eya2 inh)
O=[N+]([O-])c1ccc(N/N=C/c2cccc(O)c2O)c(S(=O)(=O)N2CCOCC2)c1	BAZ2B inh inconclusive, G9a block 35µM
CCN(CC)S(=O)(=O)c1ccc(N2CCCCS2(=O)=O)cc1	none (no result: CtBP-E1A inh, Six1-Eya2 inh)
CCCC(=O)NC(c1ccccc1Cl)c1ccc2cccnc2c1O (stereo not drawn)	CtBP-E1A inh inconclusive, Six1-Eya2 inh -85
CC1=C/C(=C(\c2cc(C)c(O)c(Br)c2)c2ccccc2S(=O)(=O)O)C=C(Br)C1=O	CtBP-E1A inh -75, Six1-Eya2 inh -92, BAZ2B inh 20µM, JMJD2A Tudor inconclusive, HP1b chromo inh 28µM, G9a block 14µM
CCOC(=O)C1CCN(C(=O)CCc2nc3sc4c(c3c(=O)[nH]2)CCCC4)CC1	BAZ2B inh inconclusive, JMJD2A Tudor inconclusive, G9a block 50µM
O=C(Nc1ccc(Oc2ccc(Cl)cc2)cc1)c1ncn[nH]1	none
N#Cc1c(NC(=O)C2CC(c3ccccc3Cl)=NO2)sc2c1CCC2 (stereo not drawn)	G9a block inconclusive
CCCCN(C)CCCNC(=O)Cn1nc(CC)n2c(cc3sc(C)cc32)c1=O	none (no result: CtBP-E1A inh, Six1-Eya2 inh)
COc1ccc(-c2n[nH]c(=S)n2-c2ccc(C)cc2C)cc1	JMJD2A Tudor inconclusive (no result: CtBP-E1A inh)
CCc1cccc(CC)c1NC(=O)C1CN(S(=O)(=O)c2ccccc2)CCN1S(=O)(=O)c1ccccc1 (stereo not drawn)	G9a block inconclusive
COc1ccc(OC)c(NC(=O)C(Cc2ccccc2)NS(=O)(=O)c2ccc3c(c2)CCC(=O)N3)c1 (stereo not drawn)	none (no result: CtBP-E1A inh, Six1-Eya2 inh)
COC1=C(OC)C(=O)C(Sc2ccc3ccccc3c2)=CC1=O	JMJD2A Tudor 3.5µM, HP1b chromo inh 4.5µM (no result: BAZ2B inh, G9a block)
COc1ccccc1-n1ccnc1SCC(=O)NCC1CCCO1 (stereo not drawn)	none
COc1cccc2sc(N(CCCN(C)C)C(=O)COc3ccc(Cl)cc3)nc12	G9a block 79µM (no result: BAZ2B inh)
O=C1/C(=C/c2ccccc2)SC(=S)N1CC(=O)N1CCCCC1c1cccnc1 (stereo not drawn)	BAZ2B inh 32µM, JMJD2A Tudor 35µM, G9a block 40µM
Cc1nc2sc(C(c3ccccc3)N3CCN(C(=O)c4ccco4)CC3)c(O)n2n1 (stereo not drawn)	none
CCCCn1nnnc1NCc1ccc(N2CCCC2)cc1	BAZ2B inh inconclusive, JMJD2A Tudor inconclusive
NC(=O)NN=C1c2cc(S(=O)(=O)N3CCOCC3)ccc2-c2ccc(S(=O)(=O)N3CCOCC3)cc21	none (no result: CtBP-E1A inh, Six1-Eya2 inh, BAZ2B inh, G9a block)
CC(C)(/C=N/O)/[N+]([O-])=C/c1ccccc1	G9a block 50µM
COc1ccccc1C1Nc2cccc3cccc(c23)N1	BAZ2B inh 50.1µM, JMJD2A Tudor 50.1µM, HP1b chromo inh inconclusive, G9a block inconclusive
COc1ccc(S(=O)(=O)NCC(c2ccco2)N2CCN(c3ccc(F)cc3)CC2)cc1C (stereo not drawn)	JMJD2A Tudor inconclusive, G9a block inconclusive (no result: CtBP-E1A inh, Six1-Eya2 inh)
Cc1nc2c(c(C)nn2C(C)(C)C)c(C)c1CCC(=O)Nc1ccc(Br)cc1Br	none (no result: CtBP-E1A inh, Six1-Eya2 inh)
COc1ccc(OC)c(/C=C/C(=O)OCC(=O)N2CCCCC2)c1	CtBP-E1A inh -77 (no result: BAZ2B inh, G9a block)
O=c1sc(/C=N/Nc2ccccc2)c(Cl)n1Cc1ccccc1	BAZ2B inh inconclusive, G9a block 14µM
CCCC(=O)NC(c1ccc(C(C)C)cc1)c1ccc2cccnc2c1O (stereo not drawn)	CtBP-E1A inh -65, Six1-Eya2 inh inconclusive
COc1ccc(N2Cc3ccc(C(=O)N/N=C\c4ccc(O)cc4O)cc3C2)cc1	BAZ2B inh inconclusive, G9a block 28µM (no result: CtBP-E1A inh, Six1-Eya2 inh, JMJD2A Tudor, HP1b chromo inh)
CC(=O)NC1C(OC2OC(CC(O)C3OC([N+]4=CCC(=O)NC4=O)C(O)C3O)C(O)C(O)C2NC(=O)/C=C/CCCCCCCCC(C)C)OC(CO)C(O)C1O (stereo not drawn)	none (no result: CtBP-E1A inh, Six1-Eya2 inh, BAZ2B inh, JMJD2A Tudor, HP1b chromo inh)
